# Data published in PubChem BioAssay AID651965 (National Center for Advancing Translational Sciences (NCATS), 2013).
# The campaign covered roughly 340,000 compounds. About 6,400 (1.9%) were called active. About 4% were inconclusive and are not listed. Calls follow the shape of the dose curve; as a rule, active = well fitted falling curve with a large enough effect; inconclusive = small, poorly fitted or top-dose-only effect; inactive = no such curve, though single readings can be large or run the other way. The entries come from a sample that favours actives as a whole. Entries that show only a call come without a potency.
# Target: ATP-dependent Clp protease proteolytic subunit (Bacillus subtilis (strain 168)) (UniProt P80244)
# Assay: qHTS Assay for Activators of ClpP; also: the source files actives as falling curves though it sought activators and does not explain the sign; nearly all actives have a fitted effect of over 65% in size
# Conditions: purified B. subtilis ClpP, FRET peptide cleavage, 20 min; series mostly up to 57.5 µM
# Outline: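 FRET quenching reversal measured ClpP activation: 10 microg/mL B. subtilis ClpP at pH 8 with the FRET-FV decapeptide, read at 430 nm after 320 nm excitation. The 20-min minus 0-min signal was scaled between DMSO/no-enzyme wells and ADEP (5.8 microM final).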
# Potency is read from the fitted curve at half-maximal effect.
row,SMILES,Potency
1,Cc1ccc(Cc2c(-c3ccco3)nc3ccc(Cl)cn23)cc1,inactive
2,c1ccc(-c2[nH]ncc2-c2nc3ccccc3[nH]2)cc1,25.1 µM (active)
3,CCCOC(=O)Cc1c(O)c2ccccc2[nH]c1=O,25.1 µM (active)
4,CC1(C(=O)NS(=O)(=O)c2cccc(F)c2)CCN1C(=O)Cc1cc(F)ccc1F (centres undefined),inactive
5,CCOc1ccccc1NC(=O)Cn1c(=O)n(Cc2ccco2)c(=O)c2sc3ccccc3c21,inactive
6,CCC(C)(C)C1CCC(=NNC(=O)c2ccc(Br)o2)CC1 (centres undefined),25.1 µM (active)
7,COC(=O)CSc1nc(C)c2ccc(OC)cc2n1,25.1 µM (active)
8,CCOC(=O)CC(=O)CSc1nc(-c2ccccc2)cc(-c2ccc(Cl)cc2)c1C#N,inactive
9,COCCNC(=S)N1CCC(NC(=O)C23CC4CC(CC(C4)C2)C3)CC1,28.2 µM (active)
10,COC(=O)[C@@]12C[C@@H](CC(=O)N3CCCCC3)C(=O)N(Cc3ccc4c(c3)OCO4)C1=CCC(C)(C)C2,inactive
11,O=c1oc2cc(O)ccc2cc1-c1ccc(F)cc1,14.1 µM (active)
12,O=C(O)Cc1ccc(NC(=O)Nc2cccc3ccccc23)cc1,inactive
13,O=C1CC2(CCCCC2)Oc2ccc(OCC(=O)N3CCOCC3)cc21,10 µM (active)
14,Nc1nc2c(ncn2[C@@H]2O[C@H](CNCc3ccc(OCCCN4CCOCC4)cc3)[C@@H](O)[C@H]2O)c(=O)[nH]1,inactive
15,CCN1C(=O)[C@H]2[C@@H](c3ccccc3)N[C@]3(CCCN(Cc4ccc(C)cc4)C3=O)[C@H]2C1=O,inactive
16,COc1ccc(CC(N)c2csc(NC(=O)NC(c3ccccc3)c3ccccc3)n2)cc1 (centres undefined),inactive
17,Cc1ccc(C2=C/C(=C\c3cccnc3)C(=O)O2)cc1,inactive
18,CCc1nc2ccc(C(=O)N3CCN(c4cccc(Cl)c4)CC3)cc2nc1CC,inactive
19,CCn1c2ccccc2c2cc(NC(=O)COC(=O)c3ccccc3Br)ccc21,inactive
20,O=C(Nc1ccccc1C(F)(F)F)c1nc(S(=O)(=O)Cc2ccccc2F)ncc1Cl,inactive
21,Cn1c(=O)n(Cc2ccco2)c(=N)c2c3c(sc21)CCCC3,inactive
22,COc1ccc(OCCCn2c(C)nc3cc(C)c(C)cc32)cc1,inactive

row,SMILES,Potency
1,COCCCNc1ccn2nc(-c3ccc(CC(C)C)cc3)cc2n1,inactive
2,CC(C)n1c(CN2CCN(Cc3ccccc3)CC2)nc2ccccc21,inactive
3,COc1ccc(C2Nc3ccccc3C(=O)N2c2ccc(F)cc2)cc1Cn1nnc2ccccc21 (centres undefined),inactive
4,CCC(=O)N(Cc1cc2ccccc2[nH]c1=O)c1ccc(OC)cc1,inactive
5,O=c1oc2ccc(C#CC3(O)CCCCC3)cc2cc1-n1cc(-c2ccsc2)nn1,31.6 µM (active)
6,COc1ccc2nc(SCc3ccccc3)nc(C)c2c1,inactive
7,CC1=CC(C)(C)Nc2ccc(OC(=O)CN3C(=O)C4CCCCC4C3=O)cc21 (centres undefined),inactive
8,CCCC(=O)Nc1ccc2oc(-c3ccc(O)c(Br)c3)nc2c1,inactive
9,CC(=O)C1=C(O)C(=O)N(c2ccc(Br)cc2)C1c1ccc([N+](=O)[O-])cc1 (centres undefined),inactive
10,O=C(Cn1nc(C(F)(F)F)c2c1CCC2)NCc1ccc(F)cc1,inactive
11,COCC(C)NC(=O)c1ccc(Cl)c(Cl)c1 (centres undefined),14.1 µM (active)
12,COc1ccc(OCCCCN2CCC(C)CC2)cc1,inactive
13,Cc1c(-c2cccc(NC(=O)C(C)(C)C)c2)nc2ncccn12,inactive
14,CCN(CC)CCn1c(N)c(S(=O)(=O)c2ccccc2)c2nc3ccccc3nc21,inactive
15,CCOC(=O)c1cc2c(n(-c3ccc(C)cc3)c1=O)CCCC2=O,31.6 µM (active)
16,CCOC(=O)C1=C(N)N(c2ccc(C)cc2)C2=C(C(=O)CCC2)C1c1cccs1 (centres undefined),inactive
17,COc1ccc(CCCNC(=O)C2Cc3c(-c4cccc(C(N)=O)c4)ccnc3O2)cc1 (centres undefined),inactive
18,CC1(Oc2cccc(F)c2)CCN(Cc2ccccc2OC(F)F)C1 (centres undefined),inactive
19,NS(=O)(=O)c1ccc(NC2=CC(c3ccc(F)cc3)N(c3ccc(S(N)(=O)=O)cc3)C2=O)cc1 (centres undefined),inactive
20,C[C@H]1CN([C@@H](C)CO)C(=O)c2cc(C3=CCCCC3)cnc2O[C@@H]1CN(C)C(=O)Cc1ccccc1,inactive
21,Cc1ccc(-n2ncc3c(N4CCC(C(N)=O)CC4)ncnc32)cc1,inactive
22,N=c1oc2ccccc2cc1C(=O)NCc1ccccc1,inactive

row,SMILES,Potency
1,O=C(COc1ccc2c3c(c(=O)oc2c1)CCCC3)NCC(O)c1ccccc1 (centres undefined),inactive
2,CCCCCn1c(=O)[nH]c2cc(C(=O)NCCN(C)CCCC)ccc2c1=O,inactive
3,CCOC(=O)[C@]12CCCC=C1N(CCC1=CCCCC1)C(=O)[C@H](CC(=O)N1CCCCC1)C2,inactive
4,O=C(OCC(=O)N1CCN(C(=O)c2ccco2)CC1)c1c(Cl)cccc1Cl,31.6 µM (active)
5,COc1cccc(C(=O)OCc2cc(=O)oc3c(C)c(C)ccc23)c1OC,inactive
6,CN1OC[C@@H]2CN(C(=O)c3ccc(-c4ccccc4)cc3)[C@H](c3ccc(-c4cccc(F)c4)cc3)C[C@@H]21,inactive
7,CN(/N=C/c1ccccc1)C(=S)c1ccccc1,inactive
8,Cc1ccc(S(=O)(=O)N2CCC(=O)N([C@H](COCc3ccccc3)C(C)C)CC2)cc1,inactive
9,O=C1NC(Cc2ccccc2)c2nc3ccc(Br)cc3c(=O)n2-c2cc3ccccc3cc21 (centres undefined),inactive
10,O=C(Cn1c(=O)n(-c2ccc(F)cc2)c(=O)c2sc3ccccc3c21)NC1CCCC1,inactive
11,C/C=C/NNC(=O)Cc1ccc(OC)cc1,inactive
12,CN(C)c1ccc(/C=C/c2sc3ccccc3[n+]2CCCCBr)cc1,inactive
13,CCCOc1ccc(-c2cccc(NS(=O)(=O)c3ccccc3)c2)nn1,inactive
14,Cc1sc2c(c1C)c(=O)n(-c1ccccc1)c(=O)n2CC(=O)NCC1CCCO1 (centres undefined),inactive
15,Cn1c(=NC(=O)c2cnccn2)sc2ccccc21,inactive
16,CC(C)Oc1ccc(CN2CCC2(C)C(=O)NCc2ccc(C(F)(F)F)cc2)cc1 (centres undefined),inactive
17,O=C(NNC(=O)C1CCN(c2ncccn2)CC1)c1ccccc1,inactive
18,CC1=CC(C)(C)Nc2ccc(OC(=O)C(Cc3ccccc3)N3C(=O)C4CCCCC4C3=O)cc21 (centres undefined),31.6 µM (active)
19,COc1nc(-c2ccc(Cl)cc2)ccc1-c1noc(-c2cccs2)n1,14.1 µM (active)
20,CCN1C(=O)[C@H]2[C@@H](c3ccc(SC4CCCCC4)c(OC)c3)N[C@@](Cc3ccccc3)(C(=O)OC)[C@H]2C1=O,35.5 µM (active)
